Laboratory results taken from ChEMBL document CHEMBL3988442, “University of Dundee, Small-Polar-MMV Screening Library” (2021).

What was measured:
[1] = molecular target: T1, Aspartate--tRNA(Asp/Asn) ligase (Mycobacterium tuberculosis (strain ATCC 25618 / H37Rv)) (UniProt P9WFW3); test: Assay for Asp RNA synthetase-1 from Mycobacterium tuberculosis; format: functional; set-up: scale not given: direction of the effect not stated beside the values; settings: 30 µM; also: in the data most compounds retested in dose-response had high values
T1 sequence (whole entry): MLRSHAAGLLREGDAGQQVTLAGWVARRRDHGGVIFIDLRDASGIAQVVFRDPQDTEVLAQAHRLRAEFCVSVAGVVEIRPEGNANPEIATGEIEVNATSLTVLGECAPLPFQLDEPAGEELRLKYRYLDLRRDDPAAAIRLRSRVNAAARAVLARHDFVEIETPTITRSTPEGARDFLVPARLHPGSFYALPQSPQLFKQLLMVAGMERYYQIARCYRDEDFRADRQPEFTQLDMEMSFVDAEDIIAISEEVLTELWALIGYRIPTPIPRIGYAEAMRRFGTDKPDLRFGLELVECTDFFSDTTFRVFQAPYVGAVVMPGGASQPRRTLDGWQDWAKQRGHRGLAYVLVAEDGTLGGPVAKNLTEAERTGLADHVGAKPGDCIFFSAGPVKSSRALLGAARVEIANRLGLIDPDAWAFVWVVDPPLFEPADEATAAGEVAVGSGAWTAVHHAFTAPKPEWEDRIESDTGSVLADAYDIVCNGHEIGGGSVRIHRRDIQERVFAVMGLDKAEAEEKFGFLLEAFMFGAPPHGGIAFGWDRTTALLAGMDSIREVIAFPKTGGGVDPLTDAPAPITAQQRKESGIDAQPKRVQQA

[2] = molecular target: Shiga toxin 2 (Escherichia coli O157:H7) (UniProt P09385+P09386); test: E. coli 0.157:H7 Shiga Toxin SOP - stx2 screening assay; format: functional; set-up: scale not given: direction of the effect not stated beside the values; settings: 30 µM

SMILES | Percent Effect [1] [%] | Percent Effect [2] [%]
Cc1ccc(C(=O)N2Cc3c(CN4CCCCC4)nn(C)c3C2)cc1C | 4.62 | -4.53
CC(C)CN1CCC2(CCN(Cc3ccoc3)CC2)C1=O | 6.3 | -11.6
O=c1c2ccccc2nc2n1C(CSc1ccc(Cl)cc1Cl)CN2 (stereo not given) | 4.53 | 9.69
O=C(CCC1CCN(Cc2ncc[nH]2)CC1)Nc1ccccc1Cl | 0.166 | -7.7
CCCC(=O)N1CCC(O)(Cn2c(CC)nc3ccccc3c2=O)CC1 | 0.164 | 0.775
CNC(=O)C1(c2cnccn2)CCCN1C(=O)c1ccccc1OC (stereo not given) | -4.66 | -21.4
CCOC(=O)CCC(=O)NC(C)c1ccc(NC(=O)CC)cc1 (stereo not given) | -8.03 | -0.224
CC(c1nc(C(C)(C)C)no1)N1CCN(CC(=O)N2CCOCC2)CC1 (stereo not given) | -1.23 | 7.56
Cc1nccn1CC1CCCN1S(=O)(=O)Cc1ccccc1F (stereo not given) | 1.06 | -2.92
Cc1ncc(-c2nc3cc(S(=O)(=O)N4CCCC4)ccc3n2C)cn1 | 6.27 | 0.802
COc1cccc(COCC(=O)N2CCCC(c3nncn3C)C2)c1 (stereo not given) | -1.97 | 8.24
Cc1ncsc1C(=O)NC1CCN(CC(=O)NCc2ccccc2)CC1 | 1.54 | 34.9
CC(C)Cc1noc(CN2CCOC(Cn3cncn3)C2)n1 (stereo not given) | 1.02 | 16.9
CCOCCCn1c(NC(=O)c2cnn(C)c2)nc2ccccc21 | -2.49 | 22.6
Cn1cnc2c1C(COCc1cccnc1)N(Cc1ccccn1)CC2 (stereo not given) | 2.65 | -18.6
COCCN1CCC(CNC(=O)C2(c3cc(C)cc(C)c3)CCC2)C1 (stereo not given) | -0.337 | 20.8
Cn1ccnc1CN1CCN(Cc2noc(-c3ccccc3)n2)CC1 | -2.31 | -6.06
Cc1noc(C(C)C)c1C(=O)NCCN1CCCCCC1=O | 2.13 | -4.24
CCOCc1ncn2c1CN(C(=O)Nc1cccc(C)c1)CC2 | 1.59 | -12.7
CC(Cn1cccn1)NCc1nc(-c2cccc(Cl)c2)no1 (stereo not given) | -3.34 | 22.5
COc1ccc(CN2CC[C@@H](O)[C@@H]2Cc2ccccc2)cc1 | -0.406 | -47
O=S(=O)(C1CC1)N1CCC2(CC1)CC(Oc1cccnc1)CO2 (stereo not given) | 6.21 | -0.225
COCc1noc(-c2ccc(N3CCCCC3CO)nc2)n1 (stereo not given) | -2.46 | -5
COCCNC(=O)C(C)n1cc(Br)cn1 (stereo not given) | 9.87 | -44.4
CC(NC(=O)NCCN1CCCCCC1=O)c1nncn1C (stereo not given) | -7.63 | -18.6

SMILES | Percent Effect [1] [%] | Percent Effect [2] [%]
O=C(COc1ccc2c(c1)CCC2)N1CCOCC1c1ncon1 (stereo not given) | -4.77 | 22.5
COc1ccc(C2CCCCCN2S(=O)(=O)N(C)C)cc1 (stereo not given) | -8.89 | -9.69
Cc1ccccc1[C@@H]1CN(C(=O)c2ccc3[nH]nnc3c2)C[C@H]1C(=O)O | 2.17 | -15.8
COCc1nc(N(C)C)ncc1C(=O)NC(C)C | -0.697 | -16.3
CN(C)C(=O)c1nc2c(s1)CCN(C(=O)c1ccc(Cl)cc1)CC2 | 2.36 | -16.7
Cn1cc(C2CC(=O)NC23CCN(c2ncc(F)cn2)CC3)cn1 (stereo not given) | 0.844 | -18.9
CC(C)c1nc(C2CCCN(C(=O)CCn3ccnc3)C2)no1 (stereo not given) | 5.96 | 3.56
CCc1nccn1C1CCCN(C(=O)c2cn3cccnc3n2)C1 (stereo not given) | -1.08 | 5.72
Cc1ccc(S(=O)(=O)NC2CC2)cc1C | -2.59 | -0.587
COc1cc(CCC(C)O)c(OC)c2c1OCO2 (stereo not given) | -0.435 | -10.2
Cc1csc([C@@H]2C[C@@H]3CCN(Cc4cnn(C)c4)C[C@H]3O2)n1 | -2.71 | -29.9
Cc1nc(C2CCCN(C(=O)CO)C2)cc(N2CCOCC2)n1 (stereo not given) | -4.78 | 17.9
Cc1ccc(C2(CN3CCCC3)CCNCC2)nc1 | -4.12 | -12
Cc1cc(C[S+]([O-])CC(=O)Nc2c(C)cccc2C)no1 (stereo not given) | -6.04 | 17
CC(Cn1cccn1)NC(=O)Cc1cccs1 (stereo not given) | -2.6 | -16.8
N#Cc1cc(NC(=O)c2ccccc2)ccc1N1CCC(O)CC1 | -1.51 | -18.7
CCN(C(=O)CCCOc1ccccc1F)c1ccncc1 | -2.34 | 1.08
COc1ccc(CN2CCCC(Cn3nc(C)nc3C)C2)cc1F (stereo not given) | 0.335 | -1.86
CNC(=O)C1(c2cnccn2)CCCN1C(=O)c1ccn(C)n1 (stereo not given) | -7.79 | -1.47
N#Cc1ccc(C(=O)N2CC[C@H]3[C@@H]2CCC(=O)N3c2ccccc2)cc1 | 0.485 | -9.64
Cn1nc(C2CCCN(Cc3ccsc3)C2)c2nccnc21 (stereo not given) | -2.96 | -14.3
O=C1CN(Cc2nnc(-c3ccc(Br)cc3)o2)CCN1 | -0.167 | -95.1
CCc1nc(CC(=O)Nc2cnn(CC3CCCO3)c2)cs1 (stereo not given) | 1.86 | -10.7
CN(C)c1ccc(CC(=O)N[C@@H]2CCNC[C@H]2O)cc1 | 3.77 | 1.28
CN1CCN(Cc2ccccc2CNC(=O)c2ccc(Br)cc2)CC1 | -0.466 | 0.652
